A short description of the assay: probe aShh binding to arrayed compounds – biochemical, biotinylated probe, 635/667 nm fluorescence, primary screen (AID 1114).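 Also: probe is biotin-labelled aShh protein from a stem cell growth factor screen; measures binding of labelled protein to compounds printed on the slide; score merges feature fluorescence at 667 nm with signal-to-noise.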 To be noted: small-molecule microarray, higher = more signal.
`CCOC(=O)C1=CCC(c2ccco2)N(S(=O)(=O)c2ccc(C)cc2)C1` (centres undefined) had a composite z-score of 0.0048. With `COCCOC(=O)N1C(=O)[C@@]2(c3cc(C#CCC(C(=O)OC)C(=O)OC)ccc31)[C@H](C(=O)NC[C@H](O)c1ccccc1)[C@H]1C(=O)O[C@H](c3ccccc3)[C@H](c3ccccc3)N1[C@@H]2c1ccc(OCCO)cc1` the figure was 0.0141; with `CCCNC(=O)[C@@]1(Sc2ccc(C)cc2)CC(=O)N(C(C)C)[C@@H]1c1ccc(CO)cc1I`, -0.0553; with `COC(=O)[C@@]1(Cc2ccc(F)cc2)[C@H]2c3cc(C(=O)N4CCCC4)n(C)c3C[C@H]2CN1C(=O)c1ccccc1`, 0.0044. With `O=C1O[C@H](c2ccccc2)[C@H](c2ccccc2)N2[C@H]1[C@@H](C(=O)N1CCCCCCC1)[C@]1(C(=O)Nc3ccc(C#CC4(O)CCCCCC4)cc31)[C@H]2c1ccc(O)cc1` the figure was 2.97; with `O=C1O[C@H](c2ccccc2)[C@H](c2ccccc2)N2[C@H]1[C@@H](C(=O)O)[C@]1(C(=O)Nc3ccc(C#CC4(O)CCCCCC4)cc31)[C@H]2c1ccc(O)cc1`, 0.0611; with `COCCOC(=O)N1C(=O)[C@@]2(c3ccccc31)[C@H](c1ccccc1OCCO)N1[C@H](c3ccccc3)[C@H](c3ccccc3)OC(=O)[C@H]1[C@@H]2C(N)=O`, 0.0121. Next, `NC(=O)[C@@H]1[C@H]2C(=O)O[C@H](c3ccccc3)[C@H](c3ccccc3)N2[C@H](c2ccc(OCCO)cc2)[C@@]12C(=O)Nc1ccc(C#CCCO)cc12`: 0.166; `Cc1cccc([C@H]2C[C@H]3C(Br)=C[C@@H]2C(=O)[C@]32CO2)c1`: -0.341.

Source of the values: PubChem BioAssay.
